# Data from the supplement of paper PMC6992640.
# ± gives the standard deviation of the averaged measurements.
# Assays:
# [1] = test system: HCI01 (cells of a triple-negative basal-like breast cancer xenograft); experiment: cell viability (% of vehicle); higher = less cytotoxic; settings: 10 µM; 72 h
# [2] = test system: HCI09 (cells of a triple-negative luminal androgen receptor type breast cancer xenograft); experiment: as above; settings: 10 µM; 72 h
# [3] = test system: HCI11 (cells of an ER-positive luminal breast cancer xenograft); experiment: as above; settings: 10 µM; 72 h
# [4] = test system: HCI13 (cells of an ER-positive luminal breast cancer xenograft); experiment: as above; settings: 10 µM; 72 h
# [5] = test system: HCI16 (cells of a triple-negative basal-like breast cancer xenograft); experiment: as above; settings: 10 µM; 72 h
# [6] = test system: UCD52 (cells of a triple-negative basal-like breast cancer xenograft); experiment: as above; settings: 10 µM; 72 h
# [7] = test system: WHIM2 (cells of a triple-negative basal-like breast cancer xenograft); experiment: as above; settings: 10 µM; 72 h
# [8] = test system: WHIM30 (cells of a triple-negative basal-like breast cancer xenograft); experiment: as above; settings: 10 µM; 72 h
# [9] = test system: HCI03 (cells of an ER-positive luminal breast cancer xenograft); experiment: as above; settings: 10 µM; 72 h
# [10] = test system: HCI01; experiment: cell viability of combination (% of vehicle); higher = less cytotoxic; settings: 1 µM; 72 h; partner dose: 10 nM
# Experimental: (§1)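 PDX cells were treated for 72 h with each drug at 1 µM plus carfilzomib (10 nM; 100 nM for WHIM2). Luciferase viability is expressed as percent of vehicle.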
# [11] = test system: UCD52; experiment: as above; settings: 1 µM; 72 h; partner dose: 10 nM
# Experimental: as §1
compound,measurement,setting,value
OCC1OC(O)C(O)C(O)C1O [Dextrose (D-glucose)],cell viability,[1],123.4 ± 0.67
same,cell viability,[2],106 ± 1.3
same,cell viability,[3],125
same,cell viability,[4],124 ± 6.9
same,cell viability,[5],110
same,cell viability,[6],88.77 ± 0.6
same,cell viability,[7],105 ± 3.9
same,cell viability,[8],153 ± 12
COc1ccc(-c2cc(=O)c3c(O)cc(O)cc3o2)cc1O [Diosmetin],cell viability,[1],169 ± 46
same,cell viability,[2],170 ± 120
same,cell viability,[5],181
CC[C@]1(O)C[C@H]2CN(CCc3c([nH]c4ccccc34)[C@@](C(=O)OC)(c3cc4c(cc3OC)N(C=O)[C@H]3[C@@](O)(C(=O)OC)C(OC(C)=O)[C@]5(CC)C=CCN6CC[C@]43C65)C2)C1.O=S(=O)(O)O (some centres not stated) [Vincristine],cell viability,[9],111
same,cell viability,[2],91.3 ± 26
same,cell viability,[3],112
same,cell viability,[4],42.2 ± 2.8
same,cell viability,[5],200
same,cell viability,[6],85.1 ± 13
same,cell viability,[7],90.5 ± 12
same,cell viability,[8],153 ± 16
O=c1oc2cc(O)ccc2s1 [Tioxolone],cell viability,[1],115.5 ± 0.72
same,cell viability,[2],87.9 ± 13
same,cell viability,[3],96.8
same,cell viability,[4],85.9 ± 17
same,cell viability,[5],172
same,cell viability,[6],109.1 ± 0.84
same,cell viability,[7],129 ± 28
same,cell viability,[8],145 ± 30
CC(C)Cc1ccc(C(C)C(=O)O)cc1.NCCCCC(N)C(=O)O (configuration not stated) [Ibuprofen Lysine],cell viability,[9],130
same,cell viability,[2],106 ± 12
same,cell viability,[3],138
same,cell viability,[4],131 ± 6.2
same,cell viability,[5],162
same,cell viability,[6],132 ± 29
same,cell viability,[7],84.8 ± 3.6
same,cell viability,[8],170 ± 23
"CN1CCN(c2ccc3c(c2)NC(=C2C(=O)N=c4cccc(F)c4=C2N)N3)CC1 [Dovitinib (TKI-258, CHIR-258)]",cell viability,[1],92.5 ± 18
same,cell viability,[2],49.8 ± 24
same,cell viability,[3],79
same,cell viability,[6],125 ± 32
same,cell viability,[7],69.8 ± 20
same,cell viability,[8],104 ± 1.8
CC(O)=C(C#N)C(=O)Nc1ccc(C(F)(F)F)cc1 [Teriflunomide],cell viability,[3],162
same,cell viability,[4],196 ± 48
same,cell viability,[5],200
"CC=C1NC(=O)C2CSSCCC=CC(CC(=O)NC(C(C)C)C(=O)N2)OC(=O)C(C(C)C)NC1=O (configuration not stated) [Romidepsin (FK228, depsipeptide)]",cell viability,[9],177
same,cell viability,[2],77.5 ± 29
same,cell viability,[4],66.1 ± 6.7
same,cell viability,[7],34.4 ± 4.2
COc1ccc(C=CC(=O)Nc2ccccc2C(=O)O)cc1OC [Tranilast],cell viability,[3],87.9
same,cell viability,[5],108
same,cell viability,[6],116 ± 8.9
CCN(CC)CCCC(C)Nc1ccnc2cc(Cl)ccc12.O=P(O)(O)O.O=P(O)(O)O (configuration not stated) [Chloroquine diphosphate] + CC(C)C[C@H](NC(=O)[C@H](CCc1ccccc1)NC(=O)CN1CCOCC1)C(=O)N[C@@H](Cc1ccccc1)C(=O)N[C@@H](CC(C)C)C(=O)[C@@]1(C)CO1 [Carfilzomib],cell viability of combination,[10],64
same,cell viability of combination,[11],52.9
COC(=O)C12CCC(C)(C)CC1C1C(=O)C=C3C4(C)C=C(C#N)C(=O)C(C)(C)C4CCC3(C)C1(C)CC2 (configuration not stated) [Bardoxolone methyl] + CC(C)C[C@H](NC(=O)[C@H](CCc1ccccc1)NC(=O)CN1CCOCC1)C(=O)N[C@@H](Cc1ccccc1)C(=O)N[C@@H](CC(C)C)C(=O)[C@@]1(C)CO1 [Carfilzomib],cell viability of combination,[10],158
same,cell viability of combination,[11],28.1
CC(C=CC1=C(C)CCCC1(C)C)=CC=CC(C)=CC(=O)O [Tretinoin (Aberela)],cell viability,[9],143
same,cell viability,[3],149
same,cell viability,[4],146 ± 12
same,cell viability,[5],175
same,cell viability,[7],58.5 ± 19
"O=C(CCCCCCC(=O)Nc1ccccc1)NO [Vorinostat (SAHA, MK0683)]",cell viability,[2],46.1 ± 37
same,cell viability,[3],21.7
same,cell viability,[4],61 ± 23
same,cell viability,[7],47.5 ± 4.1
Cc1nc(-c2ccc(OCC(C)C)c(C#N)c2)sc1C(=O)O [Febuxostat],cell viability,[5],191
Oc1ccc(C=Cc2cc(O)cc(O)c2)cc1 [Resveratrol],cell viability,[2],196 ± 110
same,cell viability,[5],174
same,cell viability,[7],191 ± 54
CC1CC(=O)NN=C1c1ccc(NN=C(C#N)C#N)cc1 (configuration not stated) [Levosimendan] + CC(C)C[C@H](NC(=O)[C@H](CCc1ccccc1)NC(=O)CN1CCOCC1)C(=O)N[C@@H](Cc1ccccc1)C(=O)N[C@@H](CC(C)C)C(=O)[C@@]1(C)CO1 [Carfilzomib],cell viability of combination,[10],74.1
same,cell viability of combination,[11],61.5
CNC(=O)c1ccccc1Sc1ccc2c(C=Cc3ccccn3)n[nH]c2c1,cell viability,[3],158
same,cell viability,[5],150
same,cell viability,[6],191 ± 4.7
Cc1oncc1C(=O)Nc1ccc(C(F)(F)F)cc1 [Leflunomide],cell viability,[3],194
CCOC(=O)C1=C(COCCN)NC(C)=C(C(=O)OC)C1c1ccccc1Cl.O=S(=O)(O)c1ccccc1 (configuration not stated) [Amlodipine Besylate] + CC(C)C[C@H](NC(=O)[C@H](CCc1ccccc1)NC(=O)CN1CCOCC1)C(=O)N[C@@H](Cc1ccccc1)C(=O)N[C@@H](CC(C)C)C(=O)[C@@]1(C)CO1 [Carfilzomib],cell viability of combination,[10],97.1
same,cell viability of combination,[11],64.8
Cn1nnc(-c2ccc(-c3ccc(N4CC(CO)OC4=O)cc3F)cn2)n1 (configuration not stated) [Tedizolid],cell viability,[3],107
same,cell viability,[5],170
same,cell viability,[7],157 ± 57
CC(=Cc1ccccc1)C=C1SC(=S)N(CC(=O)O)C1=O [Epalrestat],cell viability,[9],112
same,cell viability,[3],96.4
same,cell viability,[4],170 ± 10
same,cell viability,[5],102
same,cell viability,[6],102 ± 11
same,cell viability,[8],134 ± 29
Nc1nc2ccc(OC(F)(F)F)cc2s1 [Riluzole],cell viability,[9],158
same,cell viability,[3],162
same,cell viability,[4],161 ± 27
same,cell viability,[5],139
same,cell viability,[6],175 ± 15
same,cell viability,[7],145 ± 7.3
CSc1ccc2c(c1)N(CCC1CCCCN1C)c1ccccc1S2.Cl (configuration not stated) [Thioridazine HCl] + CC(C)C[C@H](NC(=O)[C@H](CCc1ccccc1)NC(=O)CN1CCOCC1)C(=O)N[C@@H](Cc1ccccc1)C(=O)N[C@@H](CC(C)C)C(=O)[C@@]1(C)CO1 [Carfilzomib],cell viability of combination,[10],77.7
same,cell viability of combination,[11],64.4
CCCCCCCCOc1ccccc1C(=O)Nc1ccc(C(=O)OCC[N+](C)(CC)CC)cc1.[Br-] [Otilonium Bromide] + CC(C)C[C@H](NC(=O)[C@H](CCc1ccccc1)NC(=O)CN1CCOCC1)C(=O)N[C@@H](Cc1ccccc1)C(=O)N[C@@H](CC(C)C)C(=O)[C@@]1(C)CO1 [Carfilzomib],cell viability of combination,[10],81.5
same,cell viability of combination,[11],67
CC(C)Nc1cc(-c2c[nH]c(C(=O)NC(CO)c3cccc(Cl)c3)c2)c(Cl)cn1 (configuration not stated) + CC(C)C[C@H](NC(=O)[C@H](CCc1ccccc1)NC(=O)CN1CCOCC1)C(=O)N[C@@H](Cc1ccccc1)C(=O)N[C@@H](CC(C)C)C(=O)[C@@]1(C)CO1 [Carfilzomib],cell viability of combination,[10],94
same,cell viability of combination,[11],48.9
O=C(Nc1nc2cccc(-c3ccc(CN4CCS(=O)(=O)CC4)cc3)n2n1)C1CC1,cell viability,[2],186 ± 51
same,cell viability,[8],147 ± 9.8
c1cn2cc(-c3ccc4cn[nH]c4c3)nc(Nc3ccc(N4CCOCC4)cc3)c2n1,cell viability,[3],125
same,cell viability,[5],86.2
CC(O)C(=O)O.CCOc1ccc2nc3cc(N)ccc3c(N)c2c1.O [Ethacridine lactate monohydrate] + CC(C)C[C@H](NC(=O)[C@H](CCc1ccccc1)NC(=O)CN1CCOCC1)C(=O)N[C@@H](Cc1ccccc1)C(=O)N[C@@H](CC(C)C)C(=O)[C@@]1(C)CO1 [Carfilzomib],cell viability of combination,[10],74.3
same,cell viability of combination,[11],66.7
CC(O)C(=O)O.CC(O)C(=O)O.CN1CCN(c2ccc3c(c2)NC(=C2C(=O)N=c4cccc(F)c4=C2N)N3)CC1 [Dovitinib Dilactic acid] + CC(C)C[C@H](NC(=O)[C@H](CCc1ccccc1)NC(=O)CN1CCOCC1)C(=O)N[C@@H](Cc1ccccc1)C(=O)N[C@@H](CC(C)C)C(=O)[C@@]1(C)CO1 [Carfilzomib],cell viability of combination,[10],71.2
same,cell viability of combination,[11],88.8
O=C(C=Cn1cnc(-c2cc(C(F)(F)F)cc(C(F)(F)F)c2)n1)NNc1cnccn1 + CC(C)C[C@H](NC(=O)[C@H](CCc1ccccc1)NC(=O)CN1CCOCC1)C(=O)N[C@@H](Cc1ccccc1)C(=O)N[C@@H](CC(C)C)C(=O)[C@@]1(C)CO1 [Carfilzomib],cell viability of combination,[10],57.3
same,cell viability of combination,[11],40.1
